Here are results for 16 molecules from PubChem BioAssay (NCATS).

Structures are written as SMILES. Where “and” joins values, the source holds several entries; their conditions need not be identical. Identical values can stand only once. Inconclusive results are not listed. Calls of active or inactive are those of the source. Unless noted, calls follow the shape of the full dose curve.

The nature of experiment [1]: Primary qHTS to identify inhibitors of SARS-CoV-2 cell entry (AID 1645846). Also: nearly all actives have a fitted effect of over 45% in size. Also: potency is read from the fitted curve at half-maximal effect. In a few lines:
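Data are normalized to wells receiving SARS-CoV-2-S pseudoparticles and those given bald particles. Entry signal was luciferase luminescence in stable hACE2 Expi293F cells, 48 hr post-infection, after 1 hr compound pretreatment.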

Experiment [2] is described as follows: Cytotoxicity counterscreen for inhibitors of SARS-CoV-2 cell entry (AID 1645845). Also: nearly all actives have a fitted effect of over 50% in size. Also: potency is read from the fitted curve at half-maximal effect. Summed up:
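Expi293F/hACE2 cells seeded overnight; cpd pin-transferred in DMSO, 1 h preincubation, + media, 48 h 37 C 5% CO2; ATPLite 1step luminescence; normalized to cells and no cells.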
(In general: A counterscreen serves to expose hits that act by an unwanted route or on another target.)

Experiment [3] deals with Papain (Carica papaya) (UniProt P00784). Nature of the experiment: Primary qHTS assay for inhibitors of the protease papain (AID 1645873; active = well fitted inhibition curve with a large enough effect;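 also: papain turnover of Z-FR-AMC read as the AMC fluorescence gain over 10 min; % is scaled to controls: 0 for no effect and ±100 for the full control effect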). (In general: In qHTS, concentration-response curves come from the screen itself.)
Sequence of Papain (Carica papaya) (P00784 whole entry, looked up): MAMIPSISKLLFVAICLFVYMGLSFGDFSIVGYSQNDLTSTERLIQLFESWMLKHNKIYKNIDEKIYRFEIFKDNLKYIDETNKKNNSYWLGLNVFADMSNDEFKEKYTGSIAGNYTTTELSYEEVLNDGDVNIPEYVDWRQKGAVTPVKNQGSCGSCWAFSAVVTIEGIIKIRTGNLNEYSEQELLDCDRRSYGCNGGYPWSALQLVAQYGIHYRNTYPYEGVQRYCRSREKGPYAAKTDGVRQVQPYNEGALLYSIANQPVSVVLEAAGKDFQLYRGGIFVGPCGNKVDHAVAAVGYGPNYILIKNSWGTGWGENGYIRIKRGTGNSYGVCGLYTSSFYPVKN
Where [4] appears, read: activity change, negative = inhibition: at 57.1 µM (top of the series) unless noted.

In the case of `CCOc1cc(NC(C)=O)ccc1C(=O)OC`, the Potency result in experiment [1] (setting [4]) is “inactive”. As to `CN(C(=O)C(Cl)Cl)c1ccc(OC(=O)c2ccco2)cc1`, the Potency entry in experiment [1] (setting [4]) was “inactive”. For `COc1ncnc(NS(=O)(=O)c2ccc(N)cc2)c1OC`, the Potency result in experiment [2] was “inactive”. Also, in experiment [1] (setting [4]), the Potency entry is “inactive” and the activity change, negative = inhibition is -2.62%.

Take `CC(C[N+](C)(C)C)OC(N)=O` (stereo not given): in experiment [2], the Potency result is “inactive”. Further, in experiment [1] (setting [4]), the Potency result is “inactive” and the activity change, negative = inhibition is -6.96%. Turning to `c1ccc2c(CCNc3ccc(Nc4ccncc4)cc3)c[nH]c2c1`, the Potency is 17.8 µM (active) in experiment [2] and 8.91 µM (active) in experiment [1] (setting [4]). Turning to `Cn1cc(-c2ccc3nnc(Sc4ccc5ncccc5c4)n3n2)cn1`, the Potency entry in experiment [2] and in experiment [1] (setting [4]) was “inactive” throughout. As for `COc1ccccc1-c1cccc(-c2c(O)c3cc(C#N)c(Cl)cc3[nH]c2=O)c1`, the Potency result in experiment [2] was “inactive”. In addition, the activity change, negative = inhibition in experiment [1] (setting [4]) was -22.8%. For `COc1ccc2c(c1)CC[C@@H](CN(C)CC(=O)O)[C@H]2c1ccccc1`, the Potency result in experiment [1] (setting [4]) was “inactive”.

In the case of `NC1=NC(=O)N2CC12` (stereo not given), in experiment [2], the Potency result is “inactive”. Further, the activity change, negative = inhibition in experiment [1] (SARS-CoV-2 pseudovirus cell entry assay, luminescence, at 57.1 µM (top of the series)) is -95.3%; in experiment [1] (SARS-CoV-2 pseudovirus cell entry assay, luminescence, at 114 µM (top of the series)), -13.1%.

As to `COc1c(N2CCNC(C)C2)c(F)cc2c(=O)c(C(=O)O)cn(C3CC3)c12` (stereo not given), the Potency result in experiment [2] is “inactive”. In experiment [1] (setting [4]), the activity change, negative = inhibition is -3.63% and -6.19%. `CC[C@@H](C(N)=O)N1CCCC1=O`: the Potency entry in experiment [2] and in experiment [3] was “inactive” throughout. Besides, in experiment [1] (setting [4]), the activity change, negative = inhibition is -1.29%. Regarding `CC[N+](C)(CC)CCOC(=O)C(O)(c1ccccc1)C1CCCCC1` (stereo not given), the Potency entry in experiment [2] and in experiment [1] (setting [4]) was “inactive” each time. Consider `Cc1ccc(C(N)=O)cc1Nc1nccc(-c2cn(C(C)C)c3cnccc23)n1`, for which the Potency in experiment [1] (setting [4]) was 8.91 µM (active). For the molecule `CC(=O)OCCN1C(=O)c2c(C)nc3ccc(S(=O)(=O)N4CCOCC4)cc3c2C1=O`, the activity change, negative = inhibition in experiment [1] (setting [4]) was determined as 2.17%. Regarding `Cn1c(NCCN(CCO)CCCc2ccc([N+](=O)[O-])cc2)cc(=O)n(C)c1=O`, the activity change, negative = inhibition in experiment [1] (setting [4]) is -16.7% and 1.27%. Take `CC(C)c1ccccc1Cc1cc(C(=O)Nc2ccc(S(=O)(=O)c3ccccc3C(C)(C)C)cc2)c(O)c(O)c1O`: the Potency entry in experiment [2] and in experiment [1] (setting [4]) was “inactive” each time.
